# The OligoGym collection
# Molecular target: SLC25A5
# Experiment: pooled miR-30 sensor sort-seq; sequence = guide strand
# Conditions: shRNA
# Further: reference of the scale not given here.
row,Sequence,sensor-assay potency score (higher = more potent)
1,TCGGTAGATGATAATACCCTGC,-0.461
2,TTTGTATTGCTTATCTGCAGTG,-0.375
3,TTGTATTTATCTTTGAAGGCGA,-0.168
4,AGATTTGTAGATCTTAACCAGG,-1.69
5,TCTGCAGTGATCTGCTTGCTGG,-0.995
6,TCACGAGCAATCTTCCGCCAGC,-0.904
7,TTTGTAGATCTTAACCAGGCAG,-0.343
8,TTCTCTTGTCCACACCACCCAG,-1.25
9,TGCAGTGTCATAGATACCGAAG,-1.43
10,TTCATCACGAGCAATCTTCCGC,-0.132
11,TTGCTTCCCATTTTCAACCAGT,-0.278
12,TGCCTTTGTATTGCTTATCTGC,-0.404
13,TTGTATTGCTTATCTGCAGTGA,-0.0407
14,TTGCTTATCTGCAGTGATCTGC,-0.049
15,TTGCAGTGTCATAGATACCGAA,-0.793
16,TATCTGATGACATTGGCCAGGT,0.271
17,TTATCTTTGAAGGCGAAGTTAA,-1.05
18,TTATCTGCAGTGATCTGCTTGC,0.187
19,ATGGATAGGAAGTCAACCCGGC,-0.119
20,TACAAGACAAGCACAAAAGCAC,0.0644
21,TATAATGCCTTTGTATTGCTTA,0.347
22,TTGTAGATCTTAACCAGGCAGT,-0.456
23,TCTCTTGTCCACACCACCCAGG,-0.852
24,TTCATCATACAAGACAAGCACA,-1.02
